Experimental data as given in PubChem BioAssay AID1851 (National Center for Advancing Translational Sciences (NCATS), 2009).
The campaign covered roughly 16,000 compounds. About 5,100 (32%) were called active. Roughly 25% stayed inconclusive and do not appear here. The call rests on the fitted dose curve; in most records, active means well fitted curve in the direction sought with a large enough effect; inconclusive means small, poorly fitted or top-dose-only effect, or effect the other way; inactive means no such curve, though single readings can be large or run the other way. The list shows a part of the results.

target: Cytochrome P450 3A4 (Homo sapiens) (UniProt P08684); assay: Cytochrome panel assay with activity outcomes; conditions: recombinant CYP, pro-luciferin dealkylation, luminescence, p450-cyp3a4; series mostly up to 57.1 µM
On the % scale 0 is the no-effect control and ±100 the full control effect.

Chain of Cytochrome P450 3A4 (Homo sapiens) (P08684 whole entry, looked up): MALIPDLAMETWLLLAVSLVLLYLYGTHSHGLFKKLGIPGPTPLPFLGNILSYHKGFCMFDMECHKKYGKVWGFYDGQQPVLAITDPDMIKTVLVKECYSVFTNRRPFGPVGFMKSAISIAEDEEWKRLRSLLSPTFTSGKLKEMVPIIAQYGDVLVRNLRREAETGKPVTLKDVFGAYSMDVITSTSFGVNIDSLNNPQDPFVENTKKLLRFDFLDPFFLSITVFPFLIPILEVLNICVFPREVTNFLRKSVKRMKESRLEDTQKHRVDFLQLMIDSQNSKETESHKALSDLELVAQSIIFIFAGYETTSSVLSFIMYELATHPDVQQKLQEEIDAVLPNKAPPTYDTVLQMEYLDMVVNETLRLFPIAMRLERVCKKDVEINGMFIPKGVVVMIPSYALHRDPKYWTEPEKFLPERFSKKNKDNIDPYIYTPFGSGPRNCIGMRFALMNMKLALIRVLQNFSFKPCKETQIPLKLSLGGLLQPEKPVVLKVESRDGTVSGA

activity, negative = inhibition, inactive:
c1ccc2c(CSCc3cccc4ccccc34)cccc2c1 -3.97% [at 11.4 µM], O=S(=O)(O)c1ccc(N=Nc2ccccc2)cc1 0.763% [at 11.4 µM], COc1ccc(C[N+](C)(C)N)cc1OC -9.55% [at 11.4 µM], N=C(N)SCc1ccc(Cl)cc1Cl (tested in a mixture with another compound) -3.48% [at 11.4 µM], O=C(CON1C(=O)c2ccccc2C1=O)c1ccccc1 -17.5% [at 11.4 µM], COC(=O)c1sccc1NC(=O)CSc1ccc(Cl)cc1 -2.63% [at 2.29 µM], O=C(O)[C@@H]1[C@@H](C(=O)O)[C@]23C[C@@]2(C(=O)O)[C@]2(C(=O)O)CCC3=C3CCCC312 7.71% [at 11.4 µM], NC(N)=NC(N)=Nc1c(F)c(F)c(F)c(F)c1F -1.13% [at 11.4 µM], Cc1ccnc(NC(=O)c2cccc(NC(=O)COc3ccccc3)c2)c1 -4.8% [at 2.29 µM], CCOC(=O)CN(C(=O)CCC(=O)Nc1cc(C)on1)C(C(=O)NC1CCCC1)c1cccnc1 (stereo unspecified) -13% [at 2.29 µM], COc1ccc(C(=O)N2CC3(CC(c4cccc([N+](=O)[O-])c4)=NO3)C[C@H]2C(=O)NCC(N)=O)cc1 (stereo partly specified) 15.2% [at 2.29 µM], Cc1ncc([N+](=O)[O-])n1CCO -4.85% [at 25.6 µM], C[C@H]1/C=C\CC(=O)OC[C@H](C)C(=O)N2CCC[C@@H]2C(=O)OC1 -17.6% [at 11.4 µM], Cc1cc(N=Cc2c(CO)cnc(C)c2O)c(N=Cc2c(CO)cnc(C)c2O)cc1C.[Zn] -6.9% [at 11.4 µM], COc1ccc(CC(=O)N2CCN(c3ccc(C4=NNC(=O)CC4C)cc3)CC2)cc1 (stereo unspecified) -9.27% [at 2.29 µM], CC(C)=CCC/C(C)=C/CO/N=C1/[C@H]2O[C@@H]2[C@@H](O)[C@H]2[C@H]1CCn1c(=O)n(-c3ccccc3)c(=O)n12 -17.8% [at 11.4 µM], CN1C(=O)c2ccccc2C(C(=O)O)C1c1cn(C)c2ccccc12 (stereo unspecified) 7.7% [at 2.29 µM], FC(F)(F)c1nc(N2CCCC2)ncc1-c1nnnn1-c1ccccc1 21% [at 2.29 µM], Cc1ccc(S(=O)(=O)N[C@H]2COC(=O)C/C=C\[C@@H](C)[C@H](NS(=O)(=O)c3ccc(C)cc3)COC(=O)[C@H](C)NC(=O)C/C=C\[C@H]2C)cc1 -35.2% [at 11.4 µM], CO[C@@H]1COC(=O)CC=C[C@@H](C)[C@@H]2C=C[C@@H](O)[C@@H](COC(=O)C/C=C\[C@H]1C)O2 -26.7% [at 11.4 µM], CCOC(=O)c1sc(NC(=O)CSc2nc(C)cc(C)c2C#N)c(C#N)c1C -17.1% [at 2.29 µM]

AC50, inactive:
CCSc1nnc(-c2ccccc2NC(C)=O)c(=O)[nH]1, CN(C)C(=O)c1ccc(-c2ccc3ncnc(N4CCNCC4)c3c2)cc1, CN(C)CC[C@H](c1ccc(Cl)cc1)c1ccccn1, N[C@H](CCCP(=O)(O)O)C(=O)O, CS(=O)(=O)N1CCC2(CC1)CN(C(=O)Nc1ccccc1)C2, CN(C)/N=N\c1nc[nH]c1C(N)=O, CC(=O)NNc1nc2ccccc2s1, COc1ccc([C@@H]2CC(=O)c3c(O)cc(O[C@H]4O[C@@H](CO[C@H]5O[C@@H](C)[C@@H](O)[C@@H](O)[C@@H]5O)[C@@H](O)[C@@H](O)[C@@H]4O)cc3O2)cc1O, N#CC1=C(N)OC2=C(C(=O)CCC2)C12CCC1(CC2)OCCO1, COCC(=O)N1CCC[C@@]2(CCN(Cc3ccccc3OC)C2)C1, CCCN[C@@H](C)C(=O)Nc1ccccc1C, Cn1c(=O)c2c(ncn2CCO)n(C)c1=O, Nc1cc(-c2nn[nH]n2)ccc1F, CCOC(=O)N1CCN(C(=O)c2cccn3c(=O)c4cc(Cl)ccc4nc23)CC1, COc1ccc(-n2c(=O)c(-c3ccc(F)cc3)nc3cnc(N4CCOCC4)nc32)cc1, CSc1nc(Cl)cc(N(CCO)CCO)n1, CNC[C@H](O)[C@H](O)[C@H](O)[C@H](O)CO, Cc1ccnc(NS(=O)(=O)c2ccc(NC(=O)C3CCCNC3=O)cc2)n1 (stereo unspecified), O=C(N/N=C/c1cccc(Oc2ccccc2)c1)c1cccc(Br)c1, O=c1c(-c2ccc(F)cc2)nc2cnc(N3CCOCC3)nc2n1C1CC1, CCOC(=O)COc1c(C=O)cc(Br)cc1OC, CCOc1cc(CN2CCN(c3ccc(C(C)=O)cc3)CC2)ccc1OC, CN(C)S(=O)(=O)c1ccc(NC(=O)COC(=O)c2ccccn2)cc1, O=C(Cn1cnc([N+](=O)[O-])n1)N/N=C/c1ccccc1O, COc1ccc(/C=N/n2c(C)nnc2C)c(OC)c1, O=C(c1cccc(F)c1)N1CCC2(CCCN(c3ncccn3)C2)CC1, CN1CCCC[C@@H]1CCN1c2ccccc2Sc2ccc(S(C)=O)cc21 (stereo partly specified), Cc1scc(C(=O)NNC(=S)NCC2CCCO2)c1C (stereo unspecified), CCCN(CCC)C(=O)[C@@H](CCC(=O)O)NC(=O)c1ccccc1, CN(C)CC/C=C1\c2ccccc2COc2ccccc21, CCNCCCNCCCNCCCNCC, COc1ccc(OCC(=O)NNC(=O)c2ccc(-c3ccccc3)cc2)cc1, C1CCc2c(nc3nnnn3c2NC2CCCC2)C1, COC(Cn1c(C)c(C(C)=O)c(C(C)=O)c1C)OC

AC50, active:
OC(Cc1nc2ccccc2[nH]1)c1ccccc1Cl (stereo unspecified) 10 µM, CCCNC(=O)OC[C@@H]1O[C@H](CCO/N=C(\C)CCN2CCc3nc(-c4ccccc4)c(-c4ccccc4)cc3C2)C=C[C@@H]1Oc1ccc(OC)cc1 3.16 µM, C(=N/Nc1nnc2c(n1)[nH]c1ccccc12)/c1cccnc1 3.98 µM, Cn1c(SCC(=O)NC2CC2)nnc1-c1cccc(NC(=O)c2ccccc2F)c1 12.6 µM, O=C(Nc1cccc(F)c1)N1CCCC2(CCNCC2)C1 15.8 µM, COc1ncc2nc(-c3cccc(C#N)c3)c(=O)n(CCC#N)c2n1 25.1 µM, Cc1sc(NC(=O)c2ccco2)c(C(c2cccnc2)N2CCCC2)c1C (stereo unspecified) 1.58 µM, COc1ccccc1NC(=S)NNC(=O)c1c(Cl)c(C)nn1C 15.8 µM, C=CCNc1nc(Cl)nc(Nc2ccc(OC)cc2)n1 14.1 µM, COc1ccccc1-c1cncnc1NCc1cccc(C)c1 0.1 µM, CC[C@H]1C2=C3C(CC[C@H]4C(OCc5ccc(F)cc5C(F)(F)F)OC[C@](C)([C@@H]34)N(C(=O)OC(C)(C)C)C2)C2COC(=O)OCC21 (stereo partly specified) 20 µM, CS(=O)(=O)N1CCC[C@@]2(CCN(c3ccncc3)C2)C1 7.94 µM, CN[C@@H](c1ccncc1)[C@@H](NC)c1ccncc1 5.01 µM, Nc1ccc(N2C(=O)c3ccccc3C2=O)c(Cl)c1 15.8 µM, Cc1sc2nc(C3CC3)nc(SCC(=O)N3CC(=O)Nc4ccccc43)c2c1C 2.24 µM, COc1ccc2c(Cl)c(-c3nnco3)sc2c1 7.08 µM, CC(NC(=O)c1ccc(Cn2cc([N+](=O)[O-])cn2)o1)c1ccccc1 (stereo unspecified) 25.1 µM, Cc1nn(C)c(Cl)c1NC(=O)OCc1ccc(Cl)cc1Cl 14.1 µM, CNc1nc(C)cc(C)c1S(=O)(=O)c1ccc(C)cc1 4.47 µM, O=C(NC1CCCC1)c1cccnc1N1CCCCCC1 14.1 µM, Nc1nc(CSc2nnnn2-c2ccc(Cl)cc2)nc(N2CCOCC2)n1 3.98 µM, COc1cccc(Cn2c(=O)c(CCc3ccccc3)nc3cnc(N4CCNCC4)nc32)c1 15.8 µM, COC(=O)[C@@]1(Cc2ccccc2)[C@H]2c3cc(C(=O)N(C)C)n(Cc4c(CO)[nH]cc(C)c4=O)c3C[C@H]2CN1C(=O)c1ccccc1 1.58 µM, COc1ccc(N2C(=O)CC(S/C(N)=N/N=C(\C)c3cccs3)C2=O)cc1 (stereo unspecified) 14.1 µM, CCn1c(C)cc(/C=C2\NC(=O)N(Cc3ccc(Cl)cc3)C2=O)c1C 1.58 µM, O=C(CN(c1ccccc1)S(=O)(=O)c1ccccc1)NCCSCc1ccco1 14.1 µM, C/C(CCC(=O)OC[C@@H]1O[C@H](C#Cc2ccccc2)C=C[C@@H]1Oc1ccc(C)cc1)=N/OC[C@@H](O)COCc1ccco1 3.16 µM, Cc1ccc(C(=O)Nc2cccc(-c3cnc4ccccc4n3)c2)cc1 2.24 µM, CS(=O)(=O)Nc1cccc(-c2ccc3ncnc(N4CCNCC4)c3c2)c1 15.8 µM, Cn1c(SCC(=O)c2ccc3c(c2)Cc2ccccc2-3)nnc1-c1ccccc1 8.91 µM, Cn1cccc1C(=O)N1CCC[C@@]2(CCN(Cc3cc(C(F)(F)F)cc(C(F)(F)F)c3)C2)C1 15.8 µM, Cc1cccc(N(CC(=O)NC2CCCC2)C(=O)c2cc3cc4cccc(C)c4nc3s2)c1C 4.47 µM, CC(C)(C)c1[nH]nc2c1C(c1ccc(OC(=O)c3ccco3)cc1)C(C#N)=C(N)O2 (stereo unspecified) 2.24 µM, CC(C)CO/N=C1/C[C@@H](O)[C@@H](O)[C@@H]2[C@@H]3C(=O)N(Cc4ccc5c(c4)OCO5)C(=O)[C@H]3CC[C@H]12 1 µM, O=C(Nc1cc(-c2nc3ccccc3s2)ccc1Cl)c1ccc2c(c1)OCO2 2.24 µM, Cc1cnc(CNc2ccnc(-c3cccc(C#N)c3)n2)cn1 12.6 µM, CC(C(=O)NCc1ccc2c(c1)OCO2)N1c2cccc3cccc(c23)S1(=O)=O (stereo unspecified) 0.316 µM, COc1ccc2cc3cc(C(=O)NCCCN4CCOCC4)oc3nc2c1 10 µM, CCC(CC)C(=O)Nc1cccc(/C(C)=N\NC(=O)c2ccc(C)s2)c1 7.94 µM, COc1ccc(-c2cc(C(F)(F)F)n3nc(C(=O)N4CCCCC4)cc3n2)cc1 14.1 µM, Cc1cccc(-n2nc([N+](=O)[O-])c(=NCc3cccnc3)n2O)c1 15.8 µM
